Experimental data as given in PubChem BioAssay (Tox21).
Records with an inconclusive call do not appear. Entries that show only a call come without a potency. Activity calls are given as the source filed them. Calls come from the whole dose curve; as a rule, active = well fitted cell-killing curve with a large enough effect in the repeat runs; inconclusive = weak or mixed curves, or effect the other way; inactive = flat fitted curve, though single readings scatter.

Experiment: qHTS RealTime-Glo MT Cell Viability Assay in HEK293 cells - 0 hour (AID 1224880); note: nearly all actives have a fitted effect of over 45% in size
Settings: RealTime-Glo luminescence; series mostly up to 76.8 µM
In short: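 Kinetic, non-lysing viability readout. Seed HEK293 (600/well) with reagent, incubate 5 h at 37 C/5% CO2, pin 23 nL compound in DMSO, incubate at 37 C, read luminescence at 0, 8, 16, 24, 32, 40 h.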
Potency is the fitted concentration of half-maximal effect.

Structure (SMILES)	Potency
Cn1cnc([N+](=O)[O-])c1Sc1ncnc2nc[nH]c12	inactive
Oc1ccc(O)cc1	inactive
CC(CCC(=O)O)(c1ccc(O)cc1)c1ccc(O)cc1	inactive
COc1ccc(OC)c(C(O)CNC(=O)CN)c1 (stereo unspecified)	inactive
C#C[C@]1(O)CC[C@H]2[C@@H]3CCc4cc(OC)ccc4[C@H]3CC[C@@]21C	inactive
c1ccc2c(c1)Oc1ccccc1S2	inactive
Cc1c(OCC(F)(F)F)ccnc1CS(=O)c1nc2ccccc2[nH]1 (stereo unspecified)	inactive
CC(=O)C1(C)CC2=C(CCCC2(C)C)CC1C (stereo unspecified)	inactive
c1ccc2sc(SSN3CCOCC3)nc2c1	inactive
CCCCC(CC)COP(=O)(OCC(CC)CCCC)OCC(CC)CCCC (stereo unspecified)	inactive
O=C(Nc1ccc([N+](=O)[O-])cc1Cl)c1cc(Cl)ccc1O	inactive
CCCC(=O)O	inactive
CCCCc1oc2ccccc2c1C(=O)c1cc(I)c(OCCN(CC)CC)c(I)c1	inactive
CC(=O)Oc1ccccc1C(=O)Nc1ncc([N+](=O)[O-])s1	inactive
O=C(c1ccccc1)c1ccccc1O	inactive
Cc1ccc2c(n1)Oc1ccc(C(C)C(=O)OCC(=O)N(C)C)cc1C2 (stereo unspecified)	inactive
O=C(/C=C/C=C/c1ccc2c(c1)OCO2)N1CCCCC1	inactive
O=CCc1ccccc1	inactive

Structure (SMILES)	Potency
CN(C)CCN(Cc1cccs1)c1ccccn1	inactive
CCCCOCCOCCOCCO	inactive
c1cc(N(CC2CO2)CC2CO2)ccc1OCC1CO1 (stereo unspecified)	inactive
CC1=CC2C3CC(C=C3C)C2C1 (stereo unspecified)	inactive
OC1CCCCCCCCCCC1	inactive
O=C(c1ccc(OCCN2CCCCC2)cc1)c1c(-c2ccc(O)cc2)sc2cc(O)ccc12	inactive
CCC(C)OC(=O)c1ccc(O)cc1 (stereo unspecified)	inactive
OC[C@H]1O[C@@H]2O[C@H]3[C@H](O)[C@@H](O)[C@@H](O[C@H]4[C@H](O)[C@@H](O)[C@@H](O[C@H]5[C@H](O)[C@@H](O)[C@@H](O[C@H]6[C@H](O)[C@@H](O)[C@@H](O[C@H]7[C@H](O)[C@@H](O)[C@@H](O[C@H]8[C@H](O)[C@@H](O)[C@@H](O[C@H]1[C@H](O)[C@H]2O)O[C@@H]8CO)O[C@@H]7CO)O[C@@H]6CO)O[C@@H]5CO)O[C@@H]4CO)O[C@@H]3CO	inactive
COc1c(Cl)c(Cl)c(Cl)c(Cl)c1Cl	inactive
S=C(NC1CCCCC1)NC1CCCCC1	inactive
O=C1c2cccc(O)c2C(=O)c2c(O)cccc21	inactive
CC(=O)O[C@]1(C(C)=O)CC[C@H]2[C@@H]3C=C(Cl)C4=CC(=O)[C@@H]5C[C@@H]5[C@]4(C)[C@H]3CC[C@@]21C	inactive
CCC(C)c1ccccc1O (stereo unspecified)	inactive
CCOCCOCCO	inactive
COc1ccccc1/C=C/C=O	inactive
O=C(Nc1ccc(Cl)cc1)Nc1ccc(Cl)c(Cl)c1	inactive
C[C@]12CC[C@H]3[C@@H](CCC4=CC(=O)CC[C@@]43C)[C@@H]1CC[C@@H]2C(=O)CO	17.4 µM (active)
CC(C)Oc1ccc2c(=O)c(-c3ccccc3)coc2c1	inactive
